PubChem BioAssay AID1159580 (chemical genetic matrix, 2015)
Several values for one entry are separate records, joined by “and”; a condition that tells them apart may be missing. Equal entries are not always repeated. Screen size: about 5,500 compounds; about 2,000 (36%) were called active. Another 18% or so got no clear call; they are omitted. No stated cut-off is given here; in the data, active means normalized growth mostly below about 0.91 (no sharp cut-off); inconclusive means no clear call, values can overlap the other calls; inactive means mostly above about 0.92. This is one part of the list.

Assay: chemical genetic growth profiling, strain panel (AID 1159580);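 further: tested at 20 µM; growth read once vehicle control cultures reached saturation at 30 °C; 1 = growth at the plate median or of vehicle wells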
Settings: S. cerevisiae deletion strains, growth OD

Measured: normalized growth

NCCS
inactive: locus YAL013W, strain DEP1, stronger effect = lower value 1 | locus YAL021C, strain ccr4, stronger effect = lower value 0.977 | locus YAL026C, strain drs2, stronger effect = lower value 0.99 | locus YAL030W, strain snc1, stronger effect = lower value 1.01 | locus YAL040C, strain CLN3, stronger effect = lower value 0.985 | locus YBL061C, strain skt5, stronger effect = lower value 0.988 | locus YBR009C, strain hhf1, stronger effect = lower value 0.988 | locus YBR021W, strain FUR4, stronger effect = lower value 1 | locus YBR023C, strain chs3, stronger effect = lower value 0.987 | locus YBR171W, strain sec66, stronger effect = lower value 0.998 | locus YBR229C, strain ROT2, stronger effect = lower value 1.01 | locus YBR231C, strain swc5, stronger effect = lower value 0.991 | locus YBR279W, strain paf1, stronger effect = lower value 1 | locus YCL011C, strain gbp2, stronger effect = lower value 0.982 | locus YCL016C, strain dcc1, stronger effect = lower value 0.976 | locus YCL029C, strain bik1, stronger effect = lower value 1.02 | locus YCL061C, strain MRC1 (second series), stronger effect = lower value 1.01 | locus YCL061C, strain MRC1, stronger effect = lower value 1 | locus YCL069W, strain vba3, stronger effect = lower value 0.992 | locus YCR088W, strain abp1, stronger effect = lower value 0.994 | locus YDL005C, strain med2, stronger effect = lower value 0.981 | locus YDL035C, strain GPR1, stronger effect = lower value 1.02 | locus YDL040C, strain nat1, stronger effect = lower value 0.992 | locus YDL074C, strain BRE1, stronger effect = lower value 1.02 | locus YDL101C, strain DUN1, stronger effect = lower value 1.01 | locus YDL134C, strain PPH21, stronger effect = lower value 1.02 | locus YDL185W, strain tfp1, stronger effect = lower value 1 | locus YDL192W, strain arf1, stronger effect = lower value 1.01 | locus YDR001C, strain nth1, stronger effect = lower value 0.997 | locus YDR069C, strain doa4, stronger effect = lower value 0.988 | locus YDR101C, strain arx1, stronger effect = lower value 1 | locus YDR137W, strain rgp1, stronger effect = lower value 1 | locus YDR150W, strain NUM1, stronger effect = lower value 1.01 | locus YDR159W, strain sac3, stronger effect = lower value 0.986 | locus YDR162C, strain NBP2, stronger effect = lower value 1.01 | locus YDR195W, strain ref2 0.923 | locus YDR297W, strain sur2, stronger effect = lower value 0.999 | locus YDR318W, strain mcm21, stronger effect = lower value 1.01 | locus YDR334W, strain swr1, stronger effect = lower value 0.972 | locus YDR335W, strain msn5, stronger effect = lower value 0.991 | locus YDR363W, strain ESC2, stronger effect = lower value 1.03 | locus YDR388W, stronger effect = lower value 1.01 | locus YDR392W, strain spt3, stronger effect = lower value 0.969 | locus YDR502C, strain sam2, stronger effect = lower value 1.01 | locus YEL003W, strain gim4, stronger effect = lower value 0.986 | locus YEL037C, strain rad23, stronger effect = lower value 0.983 | locus YEL061C, strain CIN8 (second series), stronger effect = lower value 0.976 | locus YEL061C, strain CIN8, stronger effect = lower value 1.01 | locus YER002W, strain NOP16, stronger effect = lower value 0.992 | locus YER015W, strain faa2, stronger effect = lower value 0.995 | locus YER016W, strain bim1, stronger effect = lower value 1 | locus YER110C, stronger effect = lower value 1.02 | locus YER111C, strain swi4, stronger effect = lower value 0.986 | locus YER155C, strain BEM2 (second series), stronger effect = lower value 0.982 | locus YER155C, strain BEM2, stronger effect = lower value 1.01 | locus YER167W, strain BCK2, stronger effect = lower value 1.02 | locus YFR010W, strain ubp6, stronger effect = lower value 0.981 | locus YGL078C, strain dbp3, stronger effect = lower value 1.02 | locus YGL086W, strain mad1, stronger effect = lower value 1.01 | locus YGL167C, strain pmr1, stronger effect = lower value 0.982 | locus YGL173C, strain kem1, stronger effect = lower value 0.986 | locus YGL227W, strain vid30, stronger effect = lower value 0.984 | locus YGL240W, strain doc1, stronger effect = lower value 0.976 | locus YGL248W, strain PDE1, stronger effect = lower value 1.01 | locus YGL253W, strain hxk2, stronger effect = lower value 0.979 | locus YGR078C, strain PAC10, stronger effect = lower value 1.02 | locus YGR135W, strain pre9, stronger effect = lower value 1.02 | locus YGR229C, strain SMI1, stronger effect = lower value 1.01 | locus YGR252W, strain gcn5, stronger effect = lower value 1.04 | locus YHR013C, strain ard1, stronger effect = lower value 0.972 | locus YHR027C, strain rpn1, stronger effect = lower value 0.985 | locus YHR030C, strain SLT2, stronger effect = lower value 1.02 and 1.03 | locus YHR079C, strain IRE1 (second series), stronger effect = lower value 1.02 | locus YHR079C, strain IRE1, stronger effect = lower value 1.04 | locus YHR094C, strain hxt1, stronger effect = lower value 1.01 | locus YHR129C, strain ARP1, stronger effect = lower value 1.01 | locus YHR142W, strain chs7, stronger effect = lower value 0.984 | locus YHR200W, strain rpn10, stronger effect = lower value 1.02 | locus YIL066C, strain RNR3, stronger effect = lower value 1.02 | locus YIL073C, strain SPO22, stronger effect = lower value 1.02 | locus YIL125W, strain kgd1, stronger effect = lower value 1.01 | locus YIR030C, strain dcg1, stronger effect = lower value 1.03 | locus YJL092W, strain hpr5, stronger effect = lower value 0.997 | locus YJL095W, strain BCK1 (second series), stronger effect = lower value 0.996 | locus YJL095W, strain BCK1, stronger effect = lower value 1.01 and 1.02 | locus YJL115W, strain asf1, stronger effect = lower value 0.966 | locus YJL129C, strain trk1, stronger effect = lower value 0.995 | locus YJL134W, strain LCB3, stronger effect = lower value 1.01 | locus YJL154C, strain vps35, stronger effect = lower value 0.988 | locus YJL164C, strain tpk1, stronger effect = lower value 0.99 | locus YJL166W, strain qcr8, stronger effect = lower value 1 | locus YJL168C, strain set2, stronger effect = lower value 1.02 | locus YJL187C, strain SWE1 (second series), stronger effect = lower value 1.01 | locus YJL187C, strain SWE1, stronger effect = lower value 0.992 | locus YJR043C, strain POL32, stronger effect = lower value 1.01 | locus YJR066W, strain TOR1, stronger effect = lower value 0.998
